Assay outcomes as filed in PubChem.
Rows were chosen to be rich in hits. Some 2% of all compounds tested hit in one or more screens of this group.
FUS suppressor: rescues growth of FUS-expressing yeast; Potency, µM (titrated, usually from 76.6 µM), usual class: activators; S. cerevisiae FUS-expressing, growth rescue, OD600, 24 h; hit rate 0.24% among 390,000;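 also: potency is read from the fitted curve at half-maximal effect; plate controls were DMSO vehicle for no effect and reference control for full effect; nearly all actives have a fitted effect of over 55% in size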
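FUS-expressing yeast, raffinose-pregrown, induced in 2% galactose minimal medium at OD 0.005; compounds in a dilution series, 24hr at 30C. Growth restoration read as absorbance at 600 nm. CP55940 positive control, DMSO negative.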
TDP-43 yeast inh: rescues yeast growth from TDP-43 toxicity. Potency, µM (highest dose often 46.1 µM), for the others: at the highest dose growth rescue (activation), hits mostly activators. hit rate 1.8% among 410,000. TDP-43 expressing yeast growth rescue, BacTiter-Glo, 24 h. AID 652104; also: potency is read from the fitted curve at half-maximal effect; % of control where 0% means no effect; nearly all actives have a fitted effect of over 50% in size
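Galactose-induced TDP-43 yeast, OD600=0.02, compound pinned; 24 hr, 30 deg C; BacTiter-Glo luminescence for growth. Inhibitors of TDP-43 toxicity read as activators.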
mIDH1 inhibitor: human IDH1 R132H inhibition; IDH1-R132H enzyme, NADPH consumption, diaphorase/resazurin fluorescence; Potency, µM (titrated, usually from 76.6 µM), without a hit: at the highest dose activity change, negative = inhibition, hits mostly inhibitors; hit rate 0.093% among 390,000; AID 602179; also: potency is read from the fitted curve at half-maximal effect; % is scaled to controls: 0 for no effect and ±100 for the full control effect; nearly all actives have a fitted effect of over 65% in size
Target sequence (O75874 whole entry R132H, stated change not applied): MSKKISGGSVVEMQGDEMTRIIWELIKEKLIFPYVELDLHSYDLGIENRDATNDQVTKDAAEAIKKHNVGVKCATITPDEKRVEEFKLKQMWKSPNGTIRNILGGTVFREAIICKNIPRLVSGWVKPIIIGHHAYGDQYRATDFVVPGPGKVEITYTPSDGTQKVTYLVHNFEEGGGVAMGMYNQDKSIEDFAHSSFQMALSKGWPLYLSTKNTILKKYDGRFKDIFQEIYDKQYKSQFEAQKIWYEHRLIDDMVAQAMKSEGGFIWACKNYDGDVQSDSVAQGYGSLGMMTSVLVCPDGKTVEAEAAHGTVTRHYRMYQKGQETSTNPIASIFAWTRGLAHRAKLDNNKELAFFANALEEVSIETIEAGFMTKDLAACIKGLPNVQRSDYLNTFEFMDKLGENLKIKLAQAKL
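IDH1-R132H (0.5 ug/mL dispensed) in pH 7.5 Tris buffer was preincubated 30 min with compound, then given a substrate mix of 0.016 mM NADPH and 2 mM alpha-KG for 80 min at room temperature; remaining NADPH was read by diaphorase/resazurin fluorescence.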
Abeta rescue: A-beta toxicity reversal in yeast. yeast expressing A-beta42, growth rescue, OD600, 48 h; response scale: 0% DMSO, 100% iron-clioquinol control. Potency, µM (titrated, usually from 46.1 µM), usual class: activators. hit rate 0.063% among 410,000. AID 1347071; also: potency is read from the fitted curve at half-maximal effect; nearly all actives have a fitted effect of over 55% in size
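Yeast A-beta toxicity model in growth medium with pinned compounds, 48 h at 30 C; growth read as absorbance at 600 nm. Normalized to FeCl3/clioquinol equimolar mix (positive) and DMSO (negative).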
aSyn rescue: inhibitors of alpha-synuclein toxicity in yeast; Yeast expressing alpha-synuclein, growth rescue, BacTiter-Glo, 24 h; Potency, µM (doses to about 46.1 µM), without a hit: top-dose growth rescue (activation), most hits filed as activators; hit rate 0.14% among 370,000; AID 652106; also: potency is read from the fitted curve at half-maximal effect; % of control where 0% means no effect; nearly all actives have a fitted effect of over 65% in size
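Screening used galactose-induced yeast with toxic alpha-synuclein levels, exposed to compound for 24 hr at 30 deg C. Cell growth, read with BacTiter-Glo luminescence, gave the measured signal.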
LDHA inh: inhibitors of human lactate dehydrogenase A; P00338; purified LDHA, NADH/diaphorase-resazurin fluorescence; active compounds read low; activity change, % (values are at about 110 or 230 µM); hit rate 0.15% among 480,000; AID 1347041; in the data active = activity change below about -30%; inconclusive = mostly about -25% to -30%;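 also: plate controls were DMSO wells for no effect and wells without enzyme for full effect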
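Human LDH5 (2 nM) was incubated with 0.06 mM NADH and 0.2 mM pyruvate for 5 min at room temperature in Tris pH 7.4. Remaining NADH was coupled through diaphorase/resazurin, and resorufin fluorescence was read at 0 and 20 min.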
Active calls of the source: *; i = inactive; ? = inconclusive; . = no result shown; ! = a repeat was not active. Unless noted, calls follow the shape of the dose curve; as a rule, active = well fitted curve in the direction sought with a large enough effect; inconclusive = small, poorly fitted or top-dose-only effect, or another doubt; inactive = no such curve, though single readings can be large; an effect the other way counts as inactive or inconclusive.

SMILES	FUS suppressor	TDP-43 yeast inh	mIDH1 inhibitor	Abeta rescue	aSyn rescue	LDHA inh
Cc1ccc(-c2cc(-c3ccccc3Cl)[nH]n2)c(O)c1	i	-1%	1%	i	-49%	-8
O=C(c1cccs1)N(Cc1ccc2cc[nH]c2c1)C1CC1	.	.	.	.	.	0
Cc1cc2nc(N3CCN(C(=O)c4ccco4)CC3)sc2cc1C	i	11%	0%	i	1%	-3
Cc1cccc(/C=N/Nc2ccc([N+](=O)[O-])cc2)n1	.	.	.	.	.	-3
CCOC(=O)c1ccc(-n2c(CCC(=O)O)ccc2-c2cccs2)cc1	i	26%	-1%	i	20µM*	8
O=C(NCc1ccco1)c1cc([N+](=O)[O-])ccc1N1CCCCC1	i	14µM*	-8%	i	0%	-6
Cc1oc(-c2ccccc2Cl)nc1Cn1c(SCc2cccc(F)c2)nc2cccnc21	35µM*	18µM*	-4%	?	.	1
O=C(Nc1ccc(-c2nc3cccnc3s2)cc1)c1ccco1	i	0%	-9%	i	-8%	-8
O=C(Nc1cccc(-c2nc3cccnc3s2)c1)c1cccc(Br)c1	i	6.3µM*	0%	i	.	1
Cc1ccc(Cl)cc1N1CCN(C(=O)c2noc3c2CCCC3)CC1	i	22µM*	-11%	i	.	-7
O=C(NCc1ccc2c(c1)OCO2)c1cccc([N+](=O)[O-])c1	i	30%	-2%	i	5%	1
COc1ccc(Cl)cc1NC(=O)NCC1CCN(C(=O)OC(C)(C)C)CC1	32µM*	-12%	6%	i	-11%	-4
COc1ccc(-c2cc(=O)c3cc(OC(=O)C(C)(C)C)ccc3o2)cc1	.	.	.	.	.	-32*
O=C(Cc1c[nH]c2ccccc12)N1CCN(S(=O)(=O)c2cc(F)ccc2F)CC1	.	.	.	.	.	-37*
Cc1cc(C2=NNC(=NC(C)(C)C)SC2)c(C)n1C1CC1	.	.	.	.	.	-2
COc1ccc(-c2ccc(CN3C(C)C(=O)N(Cc4cn(CCC5OCCO5)nn4)CCS3(=O)=O)cc2)cc1 (stereo not given)	?	?	-1%	i	-3%	1
Cc1ccc(S(=O)(=O)N2CCN(c3ncnc4scc(-c5ccccc5)c34)CC2)cc1	.	16%	-2%	i	9%	0
COc1cccc(-n2cc(-c3ccc(F)cc3)[nH]c2=S)c1	i	11µM*	-4%	?	1%	-12
COc1ccc(/C=C2\C(=O)ON=C2c2ccccc2)cc1	i	?	-10%	i	14%	-32*
COCCn1cnc2c1c(=O)n(CC(=O)Nc1ccccc1F)c(=O)n2Cc1ccccc1	.	.	.	.	.	3
COc1ccc(C(C(=O)NC2CCCC2)n2c(CSCCOc3ccccc3)nc3ccccc32)cc1 (stereo not given)	18µM*	5%	.	i	-3%	-8
COc1ccc(-c2ccnc3c2c(=O)[nH]c(=O)n3Cc2ccco2)cc1OC	.	.	.	.	.	2
COCCCNc1cc(C)nc2ccccc12	i	3%	0%	i	0%	-1
Cc1cc2[nH]c(C(=O)O)cc2c2ccccc12	.	.	.	.	.	10
CCCCCCCCN1C(=O)[C@H](CC(=O)NCCC(C)C)C[C@@]2(C(=O)OCC)CCCC=C12	?	-12%	.	i	-1%	4
SMILES	FUS suppressor	TDP-43 yeast inh	mIDH1 inhibitor	Abeta rescue	aSyn rescue	LDHA inh
CN(C)c1ccc(C=Nc2ccccc2C(N)=O)cc1	i	11µM*	8%	i	-12%	-1
Cc1ccc(C2C(C#N)=C(SCC(=O)Nc3cccc(C)c3C)NC3=C2C(=O)CCC3)o1 (stereo not given)	.	.	.	.	.	2
Cn1c(=O)c2c(ncn2CCOc2cccc(Br)c2)n(C)c1=O	i	14µM*	3%	i	27%	-2
Cc1ccc(-c2nc(C#N)c(N3CCOCC3)o2)cc1	.	.	.	.	.	-1
N#C/C(=C\c1ccc(-c2ccc(Cl)cc2Cl)o1)c1nc2ccccc2[nH]1	.	.	.	.	.	7
CCN(CC)CCN1C(=O)C(=O)/C(=C(/O)c2ccc(OCc3cccc(C)c3)cc2)C1c1ccco1 (stereo not given)	.	.	.	.	.	1
Fc1ccccc1CSc1nnc(-c2cccnc2)o1	i	?	7%	i	-2%	-9
CCc1ccc(C(=O)NCc2ccc(C#N)cc2)o1	.	.	.	.	.	-1
Fc1ccccc1CSc1nnc(-c2ccccc2)o1	i	11µM*	8%	i	0%	0
c1ccc(CN=C2NN=C(c3ccccc3)CS2)cc1	i	13µM*	-6%	i	5%	-11
CC1CCN(C(=O)CSc2nc(-c3ccc(C(C)C)cc3)no2)CC1	i	18µM*	-14%	i	.	0
Cc1cc2occ(CC(=O)N(C)CC(=O)Nc3ccccc3C(F)(F)F)c2cc1C	i	20µM*	0%	i	2%	-14
Cc1ccc(C)c(NC(=O)c2nc(-c3ccccc3)n(-c3ccccc3)n2)c1	?	18µM*	19%	i	-17%	-6
Cc1oc(C(=O)O)cc1COc1cccc2ccccc12	i	32µM*	6%	i	2%	0
C=CCn1c(C)cc(C(=O)CSc2nc3ccccc3c(=O)[nH]2)c1C	i	10µM*	0%	i	2%	0
COc1ccc(CC(=O)Nc2nc3c(s2)CC(C)CC3)cc1 (stereo not given)	i	13µM*	-5%	?	.	-1
O=C1c2ccccc2S(=O)(=O)c2cc(C(=O)N3CCN(c4ccccc4)CC3)ccc21	i	18µM*	1%	i	21%	-2
COc1cc(C(O)c2nc(-c3ccc(N(C)C)cc3)cs2)ccc1F (stereo not given)	i	3%	.	i	5%	-2
O=C(NCc1cccs1)c1cccnc1Cl	i	4%	4%	i	1%	4
COC(=O)c1ccc(NCN2C(=O)C3C4CCC(C4)C3C2=O)cc1 (stereo not given)	i	11%	26%	i	-2%	1
CN(Cc1ccccc1)C(=O)CSc1c2c(nc3ccc(Cl)cc13)CCCC2	?	20µM*	18%	i	.	-6
CCc1ccc(C(=O)c2cn(CC(=O)Nc3cc(OC)ccc3OC)c3nc(C)ccc3c2=O)cc1	35µM*	-26%	-12%	i	.	-4
Cc1ccc(C(=O)/C=C/c2ccc3ncccc3c2)cc1	i	13µM*	1%	i	-4%	-5
Cc1nnc(SCc2ccc(C(=O)Nc3cc(Cl)ccc3C)cc2)s1	i	10µM*	-5%	i	0%	-9
COc1ccc(C(=O)COC(=O)CCC(=O)c2ccc3c(c2)OCCO3)cc1	.	.	.	.	.	12
O=S(=O)(NCc1csc(-c2cccnc2)n1)c1ccc2c(c1)OCCO2	i	13%	-4%	i	4%	-9
Cc1cccc(NS(=O)(=O)c2ccc(C(=O)N3CCN(c4ccccc4O)CC3)cc2)c1C	32µM*	15%	-1%	i	0%	0
CCN(C(C)C(=O)Nc1ccc(C)cc1)S(=O)(=O)c1cccc2cc(C)cnc12 (stereo not given)	.	.	.	.	.	3
